The values that follow come from PubChem BioAssay (NCATS).

Inconclusive results are not listed. Values without a mark were called inactive. Activity calls are given as the source filed them. The call rests on the fitted dose curve; in most records, active means well fitted cell-killing curve with a large enough effect; inconclusive means small, poorly fitted or top-dose-only effect; inactive means flat fitted curve, though single readings scatter.
On the % scale 0 is the no-effect control and ±100 the full control effect; potency means the concentration at half of the fitted maximal effect.

The assay in a line: Cell Viability - LYMP2-026 (AID 989). Further: nearly all actives have a fitted effect of over 50% in size. The conditions noted are these: LYMP2-026 lymphoblastoid cell viability, qHTS; series mostly up to 92.2 µM; activity change, negative = cytotoxic: at the top concentration. The source says:
NIH Chemical Genomics Center [NCGC]
NIH Molecular Libraries Screening Centers Network [MLSCN]
National Institutes of Environmental Health Sciences [NIEHS]
National Toxicology Program [NTP]
We have developed a 1536-well cell-based assay for quantitative high throughput screening (qHTS) against a number of cell lines to determine in vitro cytotoxicity of small molecules. This particular assay uses a human lymphoblastoid cell line (LYMP2-026) purchased from Coriell Institute for Medical Research.
NCGC Assay Protocol Summary:
The CellTiter-Glo luminescent cell viability assay (Promega) is a homogeneous method to measure the number of viable cells in culture. The end point readout of this assay is based on quantitation of intracellular ATP, an indicator of metabolic activity, using the luciferase reaction. Luciferase catalyzes the oxidation of beetle Luciferin to oxyluciferin and light in the presence of ATP. The luminescent signal is proportional to amount of ATP present.
Using the CellTiter-Glo luminescent cell viability assay, the amount of cellular ATP was measured in the lymphoblastoid cell line with complete culture medium following compound treatment for 24 hours. The assay was performed in opaque white Kalypsys 1536-well plates. In the screen, tetraoctylammonium bromide was used as positive control. Library compounds were measured for their ability to cause acute toxicity in the cell line, as reflected by a decrease in intracellular ATP levels, in a concentration-dependent manner. […] AC50 values were determined from concentration-response data modeled with the standard Hill equation.
qHTS protocol for CellTiter Glo lymphoblastoid cellular assay
[Step] [Parameter] [Value] [Description]
1. Reagent; 5 uL; 2500 lymphoblastoid cells/well
2. Time; 5 hr; 37 C incubation
4. Controls; 23 nL; Tetraoctylammonium bromide 6.4pM to 92 uM
5. Time; 24 hr; 37 C incubation
6. Reagent; 5 uL; CellTiter Glo reagent
7. Time; 30 min; Room Temperature
8. Detection; Luminescence; Viewlux plate reader
Keywords: cell viability, cytotoxicity, lymphoblastoid cell line, luminescence, NTPHTS, NTPHTS_NCGC, NIEHS, DSSTox, MLSMR, MLSCN, NIH Roadmap, qHTS, NCGC
(Quantitative high-throughput screening tests each substance at several concentrations.)
Consider `C[C@]12CC[C@@H]3c4ccc(O)cc4CC[C@H]3[C@@H]1CC[C@@H]2O`, for which the “activity change, negative = cytotoxic” value is -26.1%.

With `O=C1OC(c2ccc(O)cc2)(c2ccc(O)cc2)c2ccccc21`, the “activity change, negative = cytotoxic” value was -16.9%.

For `COc1cccc2c1C(=O)c1c(O)c3c(c(O)c1C2=O)C[C@@](O)(C(=O)CO)C[C@@H]3O[C@H]1C[C@H](N)[C@H](O)[C@H](C)O1`, the Potency is 0.501 µM (active).

Regarding `CCCCCCc1ccc(O)cc1O`, the “activity change, negative = cytotoxic” value is 3.25%. Take `CC(O)C(=O)O` (stereo unspecified): the “activity change, negative = cytotoxic” value is 0.45%. The same measure, in the same setting: the figure for `CC/C(=C(/CC)c1ccc(O)cc1)c1ccc(O)cc1` is -15.7%. In the case of `NC(=NCCCCCCN=C(N)/N=C(\N)Nc1ccc(Cl)cc1)/N=C(\N)Nc1ccc(Cl)cc1`, the Potency was 50.1 µM (active). Take `C=CCc1ccc(O)c(OC)c1`: the “activity change, negative = cytotoxic” value was -2.23%.

For `CN(C)/N=N/c1nc[nH]c1C(N)=O`, the “activity change, negative = cytotoxic” value was -7.64%.

Regarding `COC1=CC(=O)C[C@@H](C)[C@]12Oc1c(Cl)c(OC)cc(OC)c1C2=O`, the “activity change, negative = cytotoxic” value is -6.86%.

As for `CC(C)(C)CC(C)(C)c1ccc(OCCOCC[N+](C)(C)Cc2ccccc2)cc1`, the Potency is 31.6 µM (active). Take `O=C(O)CCCCC(=O)O`: the “activity change, negative = cytotoxic” value is -6.3%. Still for that read-out and setting: the figure for `Oc1ccc(O)cc1` is -24.2%. Same read-out and setting: as for `O=c1ccc2ccccc2o1`, the figure is 6.85%; as for `CC(=O)Oc1ccc(C(c2ccc(OC(C)=O)cc2)c2ccccn2)cc1`, -4.7%. For `Nc1ccc(C(=O)O)cc1`, the “activity change, negative = cytotoxic” value is 3.5%.
